What all share (format): functional
Experiment [1] relates to Plasmodium falciparum. As to the kind of experiment: GSK_TCMDC: Inhibition of Plasmodium falciparum 3D7 in whole red blood cells, using parasite LDH activity as an index of growth. Test compounds present at 2uM.
The test system of experiment [2] is Plasmodium falciparum. As to the kind of experiment: GSK_TCMDC: Inhibition of Plasmodium falciparum Dd2 in whole red blood cells, using parasite LDH activity as an index of growth. Test compounds present at 2uM.
Experiment [3] deals with HepG2. As to the kind of experiment: GSK_TCMDC: Percent inhibition of human HepG2 cell line. Test compounds present at 10uM.

In ChEMBL document CHEMBL1157539, “Thousands of chemical starting points for antimalarial lead identification” (Nature, 2010) one finds Inhibition data, which are given here for 31 compounds.

Structures are written as SMILES.

Turning to `CNC(=O)C1Cc2c([nH]c3ccc(Cl)cc23)C2(CCN(CCc3ccccc3)CC2)N1` (stereo not drawn), the results for the Inhibition in experiment [1], in experiment [2] and in experiment [3] were 98%, 16% and 2%, respectively.

For `CCCCN(Cc1cccc(C(F)(F)F)c1Cl)c1ccc(C(O)(C(F)(F)F)C(F)(F)F)cc1.O=C(O)C(F)(F)F`, the figures for the Inhibition in experiment [1], in experiment [2] and in experiment [3] were 91%, 55% and 10%, respectively.

As for `Cc1cc(N)nc2ccc(-c3cccc(CN)c3)cc12`, the Inhibition (in general, the percentage by which the read-out fell short of the control) is 100% in experiment [1], 59% in experiment [2] and 2% in experiment [3].

As to `CCOC(=O)C1=C(C)NC2=C(C(=O)C(C(=O)OC)C(C)C2)C1c1cc(Br)c(OCC)c(OC)c1` (stereo not drawn), the values for the Inhibition in experiment [1], in experiment [2] and in experiment [3] were 100%, 99% and 8%, respectively.

As to `Cc1nc2cc(/C=C/C(=O)NC3CCC(CCN4CCc5ccc(C#N)cc5CC4)CC3)ccc2[nH]1.Cl` (stereo not drawn), the Inhibition was determined as 88% in experiment [1], 21% in experiment [2] and 7% in experiment [3].

Turning to `CN1N=C2c3ccccc3CCC2C1c1ccc(C#N)cc1` (stereo not drawn), the Inhibition is 95% in experiment [1], 85% in experiment [2] and 0% in experiment [3].

`Oc1ccc2[nH]c(-c3cccc(F)c3)nc2c1CN1CCC(O)(c2ccccc2)CC1`: the Inhibition in experiment [1] is given as 97%; in experiment [2] it was 72%; in experiment [3] it was 21%.

Regarding `O=C(c1cccc(-c2cccc(-c3nc4cc(F)ccc4[nH]3)c2)c1)N1CCCCC1CN1CCC(O)C1` (stereo not drawn), the Inhibition was found to be 90% in experiment [1], 100% in experiment [2] and 36% in experiment [3].

Turning to `c1cc(-c2nc3ccccc3[nH]2)nc(-c2nc3ccccc3[nH]2)c1`, the Inhibition was determined as 87% in experiment [1], 24% in experiment [2] and 7% in experiment [3].

Consider `CCCc1cc(NCC)nc(Nc2ccc(C)cc2)n1`, for which the Inhibition in experiment [1] was 95%; in experiment [2], 16%; in experiment [3], 22%.

Consider `Cc1noc(C)c1-c1cccc(CNCc2cccc(-c3ccc(-c4nc5ccccc5[nH]4)s3)c2)c1.O=C(O)C(F)(F)F`, for which the Inhibition turned out to be 100% in experiment [1], 29% in experiment [2] and 24% in experiment [3].

Regarding `O=C(Nc1cccc(-c2nn3ccccc3c2-c2ccnc(Nc3ccc(-c4cc[nH]n4)cc3)n2)c1)c1c(F)cccc1F`, the Inhibition came out at 98% in experiment [1], 98% in experiment [2] and 68% in experiment [3].

Take `Cn1cncc1CNCc1ccc(-c2cccc(-c3nc4ccccc4[nH]3)c2)cc1.O=C(O)C(F)(F)F`: the Inhibition in experiment [1] came out at 100%; in experiment [2], 92%; in experiment [3] it was 19%.

For `COc1c(OC)c(OC)c2ccccc2c1CCNCCCCNCCc1c(OC)c(OC)c(OC)c2ccccc12.CS(=O)(=O)O`, the Inhibition in experiment [1] came to 99%; in experiment [2], 72%; in experiment [3], 100%.

Take `c1ccc(Oc2ccc(Nc3ccnc4ccc(-c5ccccn5)cc34)cc2)cc1`: the figures for the Inhibition in experiment [1], in experiment [2] and in experiment [3] were 80%, 10% and 4%, respectively.

`CC(C)(CNCc1ccc(OC(F)(F)F)cc1)c1nc(-c2ccc(Cl)c(O)c2)c(-c2ccncc2)[nH]1.Cl`: the results for the Inhibition in experiment [1], in experiment [2] and in experiment [3] were 100%, 99% and 38%, respectively.

On to `Br.CN(CCON1C(=N)N=C(N)NC1(C)C)c1ccccc1`, for which the Inhibition was 97% in experiment [1], 93% in experiment [2] and 64% in experiment [3].

For `Cc1cccc2nc(-c3cccc(-c4ccc(NC(=O)Cc5ccon5)cc4)c3)[nH]c12`, the values for the Inhibition in experiment [1], in experiment [2] and in experiment [3] were 87%, 38% and 34%, respectively.

`CC1(C)NC(N)=NC(=N)N1OCc1ccc2ccccc2c1CON1C(=N)N=C(N)NC1(C)C`: the values for the Inhibition in experiment [1], in experiment [2] and in experiment [3] were 96%, 12% and 8%, respectively.

In the case of `Cc1nc2ccc3ccc(CNc4ccc(C#N)cc4)cc3c2c(=O)[nH]1`, the Inhibition in experiment [1] is 84%; in experiment [2] it was 56%; in experiment [3] it was 55%.

Consider `Cc1c(Cl)ccc2c(C(=O)Nc3ccncc3)cc(-c3cccnc3)nc12`, for which the Inhibition in experiment [1] came out at 99%; in experiment [2], 83%; in experiment [3] it was 16%.

As for `Cc1ccc(-c2csc(C)n2)c(C)c1`, the values for the Inhibition in experiment [1], in experiment [2] and in experiment [3] were 98%, 0% and 12%, respectively.

`Cn1cnc(CCNC(=O)c2ccc(-c3ccc(-c4nc5cc(C(F)(F)F)ccc5[nH]4)s3)cc2)c1`: the Inhibition in experiment [1] turned out to be 100%; in experiment [2], 99%; in experiment [3] it was 75%.

On to `COc1ccc2nc(-c3cc(-c4ccc(NC(=O)CN5CCOCC5)cc4)cnc3N)[nH]c2c1`, for which the Inhibition in experiment [1] was 100%; in experiment [2], 72%; in experiment [3], 52%.

Take `CCOc1cc2c(cc1S(=O)(=O)c1ccc(COc3ccc(C(F)(F)F)cc3)cc1)CCN(C)CC2.Cl`: the figures for the Inhibition in experiment [1], in experiment [2] and in experiment [3] were 87%, 14% and 27%, respectively.

`COc1ccc(-c2ccc(NC(=O)c3cccc(Cl)c3)cc2)cc1CN1CCCN(C)CC1.O=C(O)C(F)(F)F`: the figures for the Inhibition in experiment [1], in experiment [2] and in experiment [3] were 95%, 50% and 48%, respectively.

Regarding `Cl.N#Cc1cccc(C(O)C2CN(CCC3CCCCC3)CCC2(O)c2ccccc2)c1` (stereo not drawn), the Inhibition in experiment [1] worked out at 98%; in experiment [2], 100%; in experiment [3], 0%.

`O=S(=O)(Nc1ccc(CCN2CCC(N3CCCCC3)CC2)cc1)c1ccc2ccccc2c1`: the Inhibition in experiment [1] is given as 100%; in experiment [2] it was 80%; in experiment [3], 44%.

On to `Cc1nc(-c2cccc(C(=O)Nc3cnc4ccccc4c3)c2)no1.O=C(O)C(F)(F)F`, for which the Inhibition in experiment [1] turned out to be 85%; in experiment [2] it was 12%; in experiment [3], 15%.

In the case of `Cc1ccc2nc3ccccc3c(NCCN3CCN(C)CC3)c2c1.Cl`, the figures for the Inhibition in experiment [1], in experiment [2] and in experiment [3] were 100%, 6% and 19%, respectively.

With `CN(C)CCCN(C)C(=O)c1cc2cc(-c3ccccc3)ccc2n1S(=O)(=O)c1ccccc1.Cl`, the results for the Inhibition in experiment [1], in experiment [2] and in experiment [3] were 98%, 66% and 29%, respectively.
